Laboratory results as given in the supplement of paper PMC10105736.
Unmarked numbers belong to inactive results.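 Rule for the calls: active = MAPPIT score above the 99th percentile of random reference set scores in the same batch; inactive = at or below it.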

Columns and labels:
Test in all cases: MAPPIT interaction score (arbitrary units); higher = stronger binary interaction signal, active = hit call of the paper
[1] = target: ATPsynCF6L; settings: MAPPIT configuration: N-C; pair source set: screen_3
Protocol: (§1)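 MAPPIT in HEK293T cells: Drosophila bait and prey ORFs (from the FlyBi ORF collection) were co-transfected in quadruplicate, with two wells stimulated by erythropoietin. Interaction-dependent JAK-STAT activation was read out with a STAT-responsive firefly luciferase reporter. Positive calls use the 99th percentile of random reference set (RRS) scores within each batch […]. Batches Dvs01 and Dvs02 used the N-N configuration and Dvs04 the N-C configuration. Pairs come from FlyBi screens, CuraGen, DPiM, Finley Y2H, Lit-BM-16, Lit-BS-16 and RRS.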

[2] = target: CG13643; settings: MAPPIT configuration: N-C; pair source set: screen_3
Protocol: as §1

[3] = target: Dpm3; settings: MAPPIT configuration: N-C; pair source set: screen_3
Protocol: as §1

[4] = target: NaPi-T; settings: MAPPIT configuration: N-C; pair source set: screen_4
Protocol: as §1

[5] = target: Pdk1; settings: MAPPIT configuration: N-N; pair source set: Curagen_high_conf
Protocol: as §1

[6] = target: ATPsynG; settings: MAPPIT configuration: N-N; pair source set: Lit-BS-16
Protocol: as §1

[7] = target: sle; settings: MAPPIT configuration: N-N; pair source set: Lit-BS-16
Protocol: as §1

[8] = target: ATPsyndelta
Protocol: as §1

[9] = target: ATPsynF; settings: MAPPIT configuration: N-N; pair source set: DPIM
Protocol: as §1

[10] = target: ATPsynC; settings: MAPPIT configuration: N-C; pair source set: screen_3
Protocol: as §1

[11] = target: Acp1; settings: pair source set: RRS
Protocol: as §1

[12] = target: ATPsyngamma; settings: MAPPIT configuration: N-N; pair source set: DPIM
Protocol: as §1

[13] = target: CG15572; settings: MAPPIT configuration: N-C; pair source set: screen_4
Protocol: as §1

[14] = target: CG42659; settings: MAPPIT configuration: N-C; pair source set: screen_3
Protocol: as §1

[15] = target: Polr3E; settings: MAPPIT configuration: N-C; pair source set: screen_4
Protocol: as §1
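Note: HEK293T cells with Epo stimulation, STAT-responsive firefly luciferase reporter, fold induction versus unstimulated cells divided by the larger fold induction of two negative controls lacking either bait or prey.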

B1: Mst57Da (protein)
chain: MKFLALFVTLLVVLALVSAQKSQNTNHNVIVIGAKKPGAAPAAAAAAAPAAPPAAAPAAAPAAPEAGLADAPAES
- MAPPIT interaction score [1]: 0.192
- MAPPIT interaction score [2]: -0.565
- MAPPIT interaction score [3]: 0.043
- MAPPIT interaction score [4]: 1.02
- MAPPIT interaction score [5]: -0.52

B2: Arp6 (protein)
chain: MANAVVVLDNGAHTAKVGLANQDEPHVVPNCIMKAKSERRRAFVGNQIDECRDTSALYYILAFQRGYLLNWHTQKTVWDYIFSKDGIGCSLENRNIVITEPQMNFQSIQEATLEILFEEYKVDGVYKTTAADLAAFNYVADSEERTTMESLNCIIIDVGYSFTHVVPFVLGRRVLQGIRRIDMGGKALTNQLKELISYRHLNVMDESHVVNQIKEDVCFVAEDFKQAMQVHYSEEKRREVTVDYVLPDFTTVKRGYVRVPGKPREDEEQQQMVSLCNERFTVPELLFNPSDIGVQQVGIPEAVADCLKACPWEAHRELLLNILIVGGSAQFPGFLPRLKRDLRALVPDDLEVSLICPEDPVRYAWYGGKEVATSPNFEEFVYTQDDYEEYGFQGINQR
- MAPPIT interaction score [6]: 0.0569
- MAPPIT interaction score [7]: -0.421

B3: ATPsynF (protein)
chain: MAFGDYPAEYNPKVHGPYDPARFYGKADVPFGQVKLGEIGAWLGRRNKTPNAVAGAVSRAWWRWQHKYVFPKRAGIAPFFQLTVASMTFFYLINYTKLKHHRNYKYH
- MAPPIT interaction score ([8]; MAPPIT configuration: N-N, pair source set: DPIM): 0.173

B4: ATPsynCF6 (protein)
chain: MLSQSLLSGMRVLRTEARRNFGIVAPALNKASDPIQQLFLDKVREYKQKSAGGKLVDSNPDIERELKTELDRVAKQFGSDGKTDMLKFPEFQFPDVKVDPITQAPQ
- MAPPIT interaction score [9]: -0.221

B5: stas (protein)
chain: MSYCSGVAISADEGITMRNGRAKALQEHSPDQVATPLLPQVPPQEQQDLNPQQQQQQQQQQQATPQKQAMSADEKKATKKSLVIVAGIFVASLVTMCYVYAIFPELNASEKQHLKIPRDIQDAKMLAKVLDRYKDMYYFEVMFGVVVAYVFLQTFAIPGSLFLSILLGFLYKFPIALFLICFCSALGATLCYTLSNLVGRRLIRHFWPKKTSEWSKHVEEYRDSLFNYMLFLRMTPILPNWFINLASPVIGVPLHIFALGTFCGVAPPSVIAIQAGKTLQKMTSSSEAFSWTSMGILMACACASLLPGLLKNKFKHKKEA
- MAPPIT interaction score [10]: 0.0375

B6: spir (protein)
chain: MTEHQAEEQADTPPTKVKATPTPTPSGKFKDAKEDAFLSTSPDSANGDAQHKLPADQLAMSSSAHPQQAGQARPLILQAFHRCSSPEQCVTLHDILDSFKAPLSEDQAWALIHQFAGLYHQVAVQAHTCAADYEAALPTGFELHFHRDGSVHFSGPDQLTPKEQLQQEQIPLPPQHDVIVDQPDHSASSSGDSSVINRAFDNSNHHHHHQHHHPPLVVSHRKIISELAEIVYTALDYNLPEDEECQVSQELENLFNFMTADETDDDCIDEGIDEGDKRWDDESEEERNDTKELEHIIETCRNHIKTTLPENHYRAVCRALVTETIELRVFLQQVLNNEAGAEKLIKASESSATTQQELAKLGFNDWARFWVQVIDELRRGVRLKKSNHERTPIEYELTPYEILMGDIRAKKYQLRKVMVNGDIPPRVKKDAHAMILEFIRSRPPLKKASDRQLGPPRMCEPSPREQLMESIRKGKELKQITPPEAPTLRERVLPSANSTLSRSRQRLIKVDFSKFQDDDLFYDENSISSSHSTAATHQHHPHFAEMHRCSQPKMPPYPFGGYMVPSQARQDCRETASLMRPRRTMEPAKQVPPPEEPSFTKDEYHKFYDTALESYDLATQCESRRASLRRHTIVGCQSNLDETHSMPPTRPESRQSDDVSKETPKRSPAEQTHPSDEGSSTSSLGPWNKSFMDKQTWMERGDDRLSVTLAEIVHIRSVMTKAELEGLPMDVRVKEDVEKRRVCFLCLRTRFSFFGPWGIQCKLCQRTVCAKCYTKMRIPSEHFRNVPLVLISPSLLSSPASSSTPSPSHHAQQAHSSSTGNIMDDQFPKSLIERLLRSESDRKTRSTVGSAPSSPKHQRSNMSTPGISVGPGASSSSAAATGQAVEALHDQATMSSSYSAAMRPSGVHQQQKQHYNNAMSRSMEGPRSLPVHSPAYRPLSNNSTLERKSRFSRGFNLFSSGSHLAQTQEQKENLRGEQVTVCNDCQGLVNEITSSVKQKRSSARNRTIQNLTLDLTPVWK
- MAPPIT interaction score ([11]; MAPPIT configuration: N-C): -0.762
- MAPPIT interaction score ([11]; MAPPIT configuration: N-N): 0.149

B7: CycA (protein)
chain: MASFQIHQDMSNKENPGIKIPAGVKNTKQPLAVIGGKAEKNALAPRANFAVLNGNNNVPRPAGKVQVFRDVRNLNVDENVEYGAKKSNVVPVVEQFKTFSVYEDNNDTQVAPSGKSLASLVDKENHDVKFGAGQKELVDYDLDSTPMSVTDVQSPMSVDRSILGVIQSSDISVGTETGVSPTGRVKELPPRNDRQRFLEVVQYQMDILEYFRESEKKHRPKPLYMRRQKDISHNMRSILIDWLVEVSEEYKLDTETLYLSVFYLDRFLSQMAVVRSKLQLVGTAAMYIAAKYEEIYPPEVGEFVFLTDDSYTKAQVLRMEQVILKILSFDLCTPTAYVFINTYAVLCDMPEKLKYMTLYISELSLMEGETYLQYLPSLMSSASVALARHILGMEMWTPRLEEITTYKLEDLKTVVLHLCHTHKTAKELNTQAMREKYNRDTYKKVAMMESVEMSKDDFDQLCEAYNCKQKEDEHQQPDINTKSNVNLFYKF
- MAPPIT interaction score [12]: 1.52

B8: Crk (protein)
chain: MDTFDVSDRNSWYFGPMSRQDATEVLMNERERGVFLVRDSNSIAGDYVLCVREDTKVSNYIINKVQQQDQIVYRIGDQSFDNLPKLLTFYTLHYLDTTPLKRPACRRVEKVIGKFDFVGSDQDDLPFQRGEVLTIVRKDEDQWWTARNSSGKIGQIPVPYIQQYDDYMDEDAIDKNEPSISGSSNVFESTLKRTDLNRKLPAYARVKQSRVPNAYDKTALKLEIGDIIKVTKTNINGQWEGELNGKNGHFPFTHVEFVDDCDLSKNSTEIC
- MAPPIT interaction score ([8]; MAPPIT configuration: N-C, pair source set: screen_4): 2.72
- MAPPIT interaction score [13]: 0.475
- MAPPIT interaction score [14]: 0.17
- MAPPIT interaction score [15]: 2.44
